NPR2 activator: GC-B (human) receptor activation; activation, % at 10 µM; P20594; actives 0.11% (n = 370,000); HEK293-GC-B cells, CNP EC30, cGMP TR-FRET; 0% at EC30 CNP, 100% saturating CNP;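 active means activation at 10 µM reaching about 35% in either raw or pattern-adjusted values, limit read from the data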
TLR9-MyD88 block: blocks human TLR9 binding to MyD88; CHO BLA complementation TLR9-MyD88, CCF4 FRET ratio; inhibition, % at 4.98 µM; actives 0.21% (n = 340,000);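 active means inhibition above the mean over all tested compounds plus 3 SD, cut at about 21% in these data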;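 further: 0% = DMSO only wells and 100% = clavulanate BLA inhibitor control wells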
TLR4 MyD88 comp: TLR4-MyD88 interaction inhibition in cells. inhibition, % at 8.4 µM. O00206+Q99836. HeLa CL3-4 TLR4/MyD88 BLA complementation, FRET ratio. actives 0.18% (n = 200,000); in the data active means inhibition above about 25%;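 further: 0% = vehicle and 100% = reference inhibitor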
Neddyl block: inhibitors of human cullin neddylation. TR-FRET cullin neddylation, biochemical. actives 0.58% (n = 360,000). inhibition, % at 25 µM. P61081+Q13564; in the data active means inhibition above about 36%
NPR1 activator: GC-A (human) enzyme activation | activation, % at 10 µM | HEK293 GC-A cells, cGMP TR-FRET, EC30 ANP; 0% at EC30 ANP, 100% saturating ANP | actives 0.14% (n = 370,000) | AID 1671463 | P16066; in the data active means activation above about 40%
NOD2 RIPK2 PPI: NOD2-RIPK2 protein interaction inhibition. actives 0.38% (n = 360,000). CHO BLA complementation NOD2-RIPK2, CCF4 ratio. O43353. AID 624267. inhibition, % at 4.98 µM; in the data active means inhibition above about 21%;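 further: 0% = vehicle only and 100% = reference blocker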
* marks the source's active call; other numbers are inactive results. Hits are enriched below; roughly 1.2% of the tested compounds scored in any of these assays.

For COc1ccc(CC(=O)N2CCN(c3ccc(C4=NNC(=O)CC4C)cc3)CC2)cc1 (configuration not stated) the results were NPR2 activator 2, TLR9-MyD88 block 3, TLR4 MyD88 comp -5, Neddyl block 46*, NPR1 activator 4 and NOD2 RIPK2 PPI -7.
CCCOC(=O)CSc1nnc(-c2ccc(Cl)cc2Cl)o1 was read as NPR2 activator -4, TLR9-MyD88 block -7, TLR4 MyD88 comp 0, Neddyl block -1, NPR1 activator 63* and NOD2 RIPK2 PPI -6.
Screening CCN(CC)CCN(Cc1cc2cc3c(cc2[nH]c1=O)OCCO3)C(=S)NCCCOC returned NPR2 activator 5, TLR9-MyD88 block 1, Neddyl block 46*, NPR1 activator -1 and NOD2 RIPK2 PPI 6.
`Cc1cc2n(n1)C(c1ccccc1)CC(c1ccc(Br)cc1)=N2` (configuration not stated) gave TLR9-MyD88 block 24*, TLR4 MyD88 comp -10, Neddyl block 31 and NOD2 RIPK2 PPI 22*.
`CN(c1ccccc1)S(=O)(=O)c1ccc(NC(=O)c2ccccc2)cc1` gave NPR2 activator 1, TLR9-MyD88 block 10, TLR4 MyD88 comp -22, Neddyl block 13, NPR1 activator -1 and NOD2 RIPK2 PPI 2.
Screening O=C(CC1CCCC1)N1CC[C@H]2[C@H](CCCN2Cc2ccccc2)C1 returned NPR2 activator 5 and NPR1 activator 2.
Screening CCOC(=O)c1cc2cc3ccccc3cc2[nH]1 returned NPR2 activator -10, TLR9-MyD88 block -11, TLR4 MyD88 comp -16, Neddyl block 41*, NPR1 activator 9 and NOD2 RIPK2 PPI -4.
For Cc1ccccc1NC1=NC(=S)N(CC(N)=O)C12CCOC(C)(C)C2 (configuration not stated) the results were NPR2 activator 0, TLR9-MyD88 block -8, Neddyl block 7, NPR1 activator 1 and NOD2 RIPK2 PPI -6.
O=C1ON=C(c2ccccc2)/C1=C/c1ccco1 was read as NPR2 activator 35*, TLR9-MyD88 block -1, TLR4 MyD88 comp 20, Neddyl block 5, NPR1 activator 36 and NOD2 RIPK2 PPI 0.
COc1ccc(/C=C/S(=O)(=O)NCc2ccccc2)c(CNC(=O)OC(C)(C)C)c1 was read as NPR2 activator 3 and NPR1 activator -3.
C[C@@H]1CN(c2c(F)c(F)c3c(=O)c(C(=O)O)cn(C4CC4)c3c2F)C[C@H](C)N1 was read as NPR2 activator 6, TLR9-MyD88 block -4, Neddyl block 46*, NPR1 activator -2 and NOD2 RIPK2 PPI -10.
`O=C(O)c1cc(N=Cc2c(O)c3ccccc3oc2=O)ccc1O` gave NPR2 activator 3, TLR9-MyD88 block 15, Neddyl block 43*, NPR1 activator 4 and NOD2 RIPK2 PPI 14.
`COC(=O)C1=C(C)N(Cc2cccc(C(F)(F)F)c2)C(=NCc2ccc3c(c2)OCO3)NC1c1cccc(Cl)c1` (configuration not stated) gave NPR2 activator -10 and NPR1 activator -16.
Screening COc1ccc(-n2c(SCC(=O)N3CCC(C(=O)O)CC3)nc3ccccc3c2=O)cc1OC returned NPR2 activator 0, TLR9-MyD88 block -3, Neddyl block 3, NPR1 activator -1 and NOD2 RIPK2 PPI -2.
CCCCCCCCN1C(=O)[C@@H](CC(=O)NCC2CCCCC2)C[C@@]2(C(=O)OC)C1=C[C@H](C(C)C)O[C@@H]2C1CC1 was read as NPR2 activator -1 and NPR1 activator 1.
Screening CC(C)Cc1nc(N2CCN(C(=O)c3ccco3)CC2)c(C#N)c2c1CCCC2 returned NPR2 activator 119*, TLR9-MyD88 block -4, Neddyl block 24, NPR1 activator -2 and NOD2 RIPK2 PPI 4.
O=C(Nc1nc2ccccc2s1)c1cccc(S(=O)(=O)N2CCc3ccccc32)c1 was read as NPR2 activator -20, TLR9-MyD88 block 7, Neddyl block -43, NPR1 activator -41 and NOD2 RIPK2 PPI 2.
`COc1cc(C(=O)NC2CCN(C)CC2)ccc1Nc1ncc2c(n1)N(C1CCCCC1)CCC(=O)N2C` gave NPR2 activator 34, TLR9-MyD88 block 4, Neddyl block 40*, NPR1 activator 29 and NOD2 RIPK2 PPI -4.
Screening COC(=O)c1ccc2nc(-c3ccco3)c(Cc3ccc(C)cc3)n2c1 returned NPR2 activator 52*, NPR1 activator 44* and NOD2 RIPK2 PPI 3.
`FC(F)(F)c1cccc(N2CCN(C3=Nc4ccccc4Sc4ccccc43)CC2)c1` gave NPR2 activator -1 and NPR1 activator -2.
Screening COc1ccc(OC)c(S(=O)(=O)ON2C(=O)c3ccccc3C2=O)c1 returned NPR2 activator 44*, TLR9-MyD88 block -6, Neddyl block 13, NPR1 activator 44* and NOD2 RIPK2 PPI 2.
O=C(N[C@H]1CCCCNC1=O)c1cc(COc2ccc(F)cc2F)on1 was read as NPR2 activator 6, TLR9-MyD88 block 7, Neddyl block -9, NPR1 activator 66* and NOD2 RIPK2 PPI -7.
`Cc1csc(NC(=O)c2ccc(COc3cccc(Cl)c3)o2)n1` gave NPR2 activator 41* and NPR1 activator 40.
For COc1ccc(C(=O)N2CCN(C)C(=O)[C@@H]2C)cc1OC1CCN(C(C)=O)CC1 the results were NPR2 activator 2, TLR9-MyD88 block 0, Neddyl block 0, NPR1 activator 4 and NOD2 RIPK2 PPI 3.
Screening CCCCCCn1cc(C(=O)O)c(=O)c2cc(F)c(N3CCN(C)CC3)cc21 returned TLR9-MyD88 block -9, Neddyl block 45* and NOD2 RIPK2 PPI -11.
`CC(=O)Nc1ccc2nc3c(=O)n(C)c(=O)n(C)c3nc2c1` gave NPR2 activator -3, TLR9-MyD88 block -9, Neddyl block 80*, NPR1 activator 12 and NOD2 RIPK2 PPI -10.
For CCNc1ccc(S(=O)(=O)N2CCCCC2)cn1 the results were NPR2 activator 12, TLR9-MyD88 block -2, Neddyl block 18, NPR1 activator 3 and NOD2 RIPK2 PPI -7.
Screening C[C@@H]1CN([C@@H](C)CO)C(=O)c2cc(Br)cnc2O[C@@H]1CN(C)Cc1ccccn1 returned NPR2 activator -4 and NPR1 activator -3.
`CN(C)c1ccc(/C=N/NC(=O)CNC(=O)c2ccc3c(c2)OCCO3)cc1` gave NPR2 activator -5, TLR9-MyD88 block 5, TLR4 MyD88 comp -4, Neddyl block 58*, NPR1 activator -7 and NOD2 RIPK2 PPI 1.
COC(=O)CSc1nn(-c2ccc(F)cc2)c(=S)s1 was read as NPR2 activator -10, TLR9-MyD88 block 3, TLR4 MyD88 comp 7, Neddyl block -10, NPR1 activator 40* and NOD2 RIPK2 PPI -3.

Screens as filed in PubChem.
